Among the data in publication PMC7862700, “An all-to-all approach to the identification of sequence-specific readers for epigenetic DNA modifications on cytosine” are binding signal values, retold here.

Chain of SPIB (Q01892 whole entry): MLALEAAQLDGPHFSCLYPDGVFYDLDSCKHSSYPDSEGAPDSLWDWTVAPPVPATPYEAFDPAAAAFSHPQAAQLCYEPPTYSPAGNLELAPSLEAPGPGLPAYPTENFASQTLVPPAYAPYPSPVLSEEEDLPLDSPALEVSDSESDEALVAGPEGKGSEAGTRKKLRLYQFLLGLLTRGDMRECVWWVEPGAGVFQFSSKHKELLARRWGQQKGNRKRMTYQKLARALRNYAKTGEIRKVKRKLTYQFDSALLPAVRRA

In the first assay the target is SPI1 (Homo sapiens, UniProt P17947 1-270). Briefly: DAPPL (digital affinity profiling via proximity ligation, sequencing); 10 mM Tris-HCl pH 7.5, 50 mM NaCl, 1 mM DTT, 4% glycerol, room temperature, 30 min; GST-TFs on glutathione beads, 16-mer random dsDNA library, 0.1% formaldehyde crosslink after washing; high values mean tight binding. Particulars: protein: recombinant; tags: N-terminal GST; dsDNA, one strand shown. In outline: (§1)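 A tag-only sample was pooled with DNA-barcoded human transcription factors that had been expressed in yeast as GST fusions and captured on glutathione beads. The pools were incubated for 30 min at room temperature with 200 nmole of a random double-stranded 16-mer DNA library in Tris/NaCl/DTT/glycerol buffer, then washed, crosslinked with 0.1% formaldehyde, proximity-ligated (BsaI/T4 ligase, 1 h, 37 °C), PCR-amplified and sequenced on an Illumina NextSeq500. Binding signal is each hexamer's read frequency for a factor divided by its frequency for the tag-only sample.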
With GACCTC, the binding signal is 1.36 fold enrichment (6-mer frequency, TF over GST control).

In the case of CGTTCC, the binding signal is 1.44 fold enrichment (6-mer frequency, TF over GST control).

On to ACTGGC, for which the binding signal was 1.22 fold enrichment (6-mer frequency, TF over GST control).

As to ATGGAC, the binding signal was 1.25 fold enrichment (6-mer frequency, TF over GST control).

For CAATTG, the binding signal was 1.25 fold enrichment (6-mer frequency, TF over GST control).

Regarding TGCCGA, the binding signal was 1.2 fold enrichment (6-mer frequency, TF over GST control).

In the case of ACTCAC, the binding signal is 1.23 fold enrichment (6-mer frequency, TF over GST control).

For the sequence GCCTCA, the binding signal was 1.17 fold enrichment (6-mer frequency, TF over GST control).

Consider CGACCC, for which the binding signal is 1.23 fold enrichment (6-mer frequency, TF over GST control).

In the case of CCACGC, the binding signal was 1.07 fold enrichment (6-mer frequency, TF over GST control).

On to TGTTCA, for which the binding signal was 1.3 fold enrichment (6-mer frequency, TF over GST control).

In the case of GAAAAA, the binding signal is 1.21 fold enrichment (6-mer frequency, TF over GST control).

For the sequence TGTACA, the binding signal is 1.28 fold enrichment (6-mer frequency, TF over GST control).

Turning to CGTCCT, the binding signal is 1.42 fold enrichment (6-mer frequency, TF over GST control).

Regarding GAAGCA, the binding signal was 1.28 fold enrichment (6-mer frequency, TF over GST control).

As to ACTGCC, the binding signal is 1.48 fold enrichment (6-mer frequency, TF over GST control).

Turning to TGCGTA, the binding signal was 1.17 fold enrichment (6-mer frequency, TF over GST control).

As to CGCGTC, the binding signal is 1.27 fold enrichment (6-mer frequency, TF over GST control).

In the case of CCGACA, the binding signal is 1.24 fold enrichment (6-mer frequency, TF over GST control).

Turning to GCGTTC, the binding signal was 1.08 fold enrichment (6-mer frequency, TF over GST control).

On to GTACAT, for which the binding signal is 1.28 fold enrichment (6-mer frequency, TF over GST control).

Consider CGACAT, for which the binding signal is 1.27 fold enrichment (6-mer frequency, TF over GST control).

As for CCTGCA, the binding signal is 1.17 fold enrichment (6-mer frequency, TF over GST control).

On to TGCAAC, for which the binding signal was 1.28 fold enrichment (6-mer frequency, TF over GST control).

For the sequence TGCCCC, the binding signal was 1.31 fold enrichment (6-mer frequency, TF over GST control).

For TGACAT, the binding signal was 1.21 fold enrichment (6-mer frequency, TF over GST control).

In the case of CCGTAC, the binding signal is 1.22 fold enrichment (6-mer frequency, TF over GST control).

For the sequence TGAAAC, the binding signal was 1.28 fold enrichment (6-mer frequency, TF over GST control).

For the sequence ACTGCG, the binding signal was 1.33 fold enrichment (6-mer frequency, TF over GST control).

CCCTCA: the binding signal is 1.12 fold enrichment (6-mer frequency, TF over GST control).

TGACCA: the binding signal was 1.25 fold enrichment (6-mer frequency, TF over GST control).

With TCTGAC, the binding signal is 1.09 fold enrichment (6-mer frequency, TF over GST control).

Regarding ACGAAC, the binding signal was 1.1 fold enrichment (6-mer frequency, TF over GST control).

For GAAGTT, the binding signal was 2.02 fold enrichment (6-mer frequency, TF over GST control).

Take CCGGCA: the binding signal is 1.44 fold enrichment (6-mer frequency, TF over GST control).

Regarding ACCGTC, the binding signal was 1.18 fold enrichment (6-mer frequency, TF over GST control).

Regarding CTGCCA, the binding signal is 1.24 fold enrichment (6-mer frequency, TF over GST control).

For GTCTCT, the binding signal was 1.32 fold enrichment (6-mer frequency, TF over GST control).

Regarding GAAACT, the binding signal is 1.2 fold enrichment (6-mer frequency, TF over GST control).

A further assay deals with SPIB (Homo sapiens, UniProt Q01892 1-262). The assay is described as above. As to conditions: protein: recombinant; tags: N-terminal GST; dsDNA, one strand shown. In outline:
as §1
For GACCTC, the binding signal was 1.42 fold enrichment (6-mer frequency, TF over GST control).

In the case of CGTTCC, the binding signal was 1.54 fold enrichment (6-mer frequency, TF over GST control).

For the sequence ACTGGC, the binding signal is 1.15 fold enrichment (6-mer frequency, TF over GST control).

In the case of ATGGAC, the binding signal was 1.38 fold enrichment (6-mer frequency, TF over GST control).

For CAATTG, the binding signal was 1.16 fold enrichment (6-mer frequency, TF over GST control).

Turning to TGCCGA, the binding signal is 1.18 fold enrichment (6-mer frequency, TF over GST control).

With ACTCAC, the binding signal is 1.44 fold enrichment (6-mer frequency, TF over GST control).

For the sequence GCCTCA, the binding signal was 1.25 fold enrichment (6-mer frequency, TF over GST control).

In the case of CGACCC, the binding signal is 1.21 fold enrichment (6-mer frequency, TF over GST control).

In the case of CCACGC, the binding signal is 1.14 fold enrichment (6-mer frequency, TF over GST control).

Take TGTTCA: the binding signal is 1.17 fold enrichment (6-mer frequency, TF over GST control).

As to GAAAAA, the binding signal is 1.18 fold enrichment (6-mer frequency, TF over GST control).

For TGTACA, the binding signal was 1.35 fold enrichment (6-mer frequency, TF over GST control).

On to CGTCCT, for which the binding signal was 1.38 fold enrichment (6-mer frequency, TF over GST control).

Regarding GAAGCA, the binding signal is 1.25 fold enrichment (6-mer frequency, TF over GST control).

ACTGCC: the binding signal is 1.41 fold enrichment (6-mer frequency, TF over GST control).

Take TGCGTA: the binding signal is 1.22 fold enrichment (6-mer frequency, TF over GST control).

In the case of CGCGTC, the binding signal was 1.32 fold enrichment (6-mer frequency, TF over GST control).

As to CCGACA, the binding signal was 1.25 fold enrichment (6-mer frequency, TF over GST control).

For the sequence GCGTTC, the binding signal was 1.12 fold enrichment (6-mer frequency, TF over GST control).

For GTACAT, the binding signal was 1.36 fold enrichment (6-mer frequency, TF over GST control).

For CGACAT, the binding signal was 1.3 fold enrichment (6-mer frequency, TF over GST control).

For CCTGCA, the binding signal is 1.24 fold enrichment (6-mer frequency, TF over GST control).

Turning to TGCAAC, the binding signal was 1.34 fold enrichment (6-mer frequency, TF over GST control).

Take TGCCCC: the binding signal was 1.13 fold enrichment (6-mer frequency, TF over GST control).

On to TGACAT, for which the binding signal was 1.19 fold enrichment (6-mer frequency, TF over GST control).

Consider CCGTAC, for which the binding signal is 1.15 fold enrichment (6-mer frequency, TF over GST control).

Take TGAAAC: the binding signal was 1.18 fold enrichment (6-mer frequency, TF over GST control).

Consider ACTGCG, for which the binding signal was 1.3 fold enrichment (6-mer frequency, TF over GST control).

Take CCCTCA: the binding signal is 1.25 fold enrichment (6-mer frequency, TF over GST control).

Take TGACCA: the binding signal was 1.21 fold enrichment (6-mer frequency, TF over GST control).

On to TCTGAC, for which the binding signal is 1.25 fold enrichment (6-mer frequency, TF over GST control).

On to ACGAAC, for which the binding signal is 1.22 fold enrichment (6-mer frequency, TF over GST control).

Take GAAGTT: the binding signal is 1.72 fold enrichment (6-mer frequency, TF over GST control).

On to CCGGCA, for which the binding signal is 1.53 fold enrichment (6-mer frequency, TF over GST control).

Turning to ACCGTC, the binding signal was 1.09 fold enrichment (6-mer frequency, TF over GST control).

Turning to CTGCCA, the binding signal is 1.28 fold enrichment (6-mer frequency, TF over GST control).

Consider GTCTCT, for which the binding signal is 1.25 fold enrichment (6-mer frequency, TF over GST control).

For GAAACT, the binding signal was 1.14 fold enrichment (6-mer frequency, TF over GST control).

In another assay the target is T1, ELK3 (Homo sapiens, UniProt P41970 1-407).
T1 sequence: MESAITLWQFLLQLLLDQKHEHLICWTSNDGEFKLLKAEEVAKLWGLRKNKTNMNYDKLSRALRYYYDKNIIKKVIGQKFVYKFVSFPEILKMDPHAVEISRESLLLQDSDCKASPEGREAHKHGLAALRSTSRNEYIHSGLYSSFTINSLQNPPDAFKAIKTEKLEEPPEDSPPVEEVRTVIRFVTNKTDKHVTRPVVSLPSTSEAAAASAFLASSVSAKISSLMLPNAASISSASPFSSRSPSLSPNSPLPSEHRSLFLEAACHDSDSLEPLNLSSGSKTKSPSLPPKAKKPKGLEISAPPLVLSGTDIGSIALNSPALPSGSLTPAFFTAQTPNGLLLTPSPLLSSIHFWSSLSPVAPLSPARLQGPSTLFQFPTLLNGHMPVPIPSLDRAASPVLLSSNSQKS
Described as above. As to conditions: protein: recombinant; tags: N-terminal GST; dsDNA, one strand shown. In outline: as §1
Take GACCTC: the binding signal was 1.33 fold enrichment (6-mer frequency, TF over GST control).

With CGTTCC, the binding signal is 1.46 fold enrichment (6-mer frequency, TF over GST control).

Consider ACTGGC, for which the binding signal was 1.21 fold enrichment (6-mer frequency, TF over GST control).

For the sequence ATGGAC, the binding signal is 1.19 fold enrichment (6-mer frequency, TF over GST control).

On to CAATTG, for which the binding signal is 1.23 fold enrichment (6-mer frequency, TF over GST control).

TGCCGA: the binding signal is 1.1 fold enrichment (6-mer frequency, TF over GST control).

In the case of ACTCAC, the binding signal was 1.35 fold enrichment (6-mer frequency, TF over GST control).

On to GCCTCA, for which the binding signal was 1.19 fold enrichment (6-mer frequency, TF over GST control).

With CGACCC, the binding signal is 1.37 fold enrichment (6-mer frequency, TF over GST control).

For the sequence CCACGC, the binding signal is 1.31 fold enrichment (6-mer frequency, TF over GST control).

TGTTCA: the binding signal is 1.37 fold enrichment (6-mer frequency, TF over GST control).

On to GAAAAA, for which the binding signal is 1.21 fold enrichment (6-mer frequency, TF over GST control).

Turning to TGTACA, the binding signal is 1.11 fold enrichment (6-mer frequency, TF over GST control).

Regarding CGTCCT, the binding signal is 1.47 fold enrichment (6-mer frequency, TF over GST control).

Turning to GAAGCA, the binding signal is 1.43 fold enrichment (6-mer frequency, TF over GST control).

ACTGCC: the binding signal is 1.3 fold enrichment (6-mer frequency, TF over GST control).

With TGCGTA, the binding signal was 1.09 fold enrichment (6-mer frequency, TF over GST control).

For the sequence CGCGTC, the binding signal is 1.08 fold enrichment (6-mer frequency, TF over GST control).

CCGACA: the binding signal was 1.16 fold enrichment (6-mer frequency, TF over GST control).

For GCGTTC, the binding signal was 1.13 fold enrichment (6-mer frequency, TF over GST control).

For GTACAT, the binding signal was 1.44 fold enrichment (6-mer frequency, TF over GST control).

For CGACAT, the binding signal is 1.4 fold enrichment (6-mer frequency, TF over GST control).

In the case of CCTGCA, the binding signal was 1.23 fold enrichment (6-mer frequency, TF over GST control).

In the case of TGCAAC, the binding signal was 1.43 fold enrichment (6-mer frequency, TF over GST control).

Regarding TGCCCC, the binding signal is 1.18 fold enrichment (6-mer frequency, TF over GST control).

For the sequence TGACAT, the binding signal was 1.15 fold enrichment (6-mer frequency, TF over GST control).

Consider CCGTAC, for which the binding signal is 1.28 fold enrichment (6-mer frequency, TF over GST control).

Turning to TGAAAC, the binding signal was 1.33 fold enrichment (6-mer frequency, TF over GST control).

For ACTGCG, the binding signal was 1.25 fold enrichment (6-mer frequency, TF over GST control).

Take CCCTCA: the binding signal is 1.19 fold enrichment (6-mer frequency, TF over GST control).

Regarding TGACCA, the binding signal is 1.45 fold enrichment (6-mer frequency, TF over GST control).

As for TCTGAC, the binding signal is 1.24 fold enrichment (6-mer frequency, TF over GST control).

Take ACGAAC: the binding signal is 1.13 fold enrichment (6-mer frequency, TF over GST control).

As to GAAGTT, the binding signal is 1.62 fold enrichment (6-mer frequency, TF over GST control).

With CCGGCA, the binding signal is 1.5 fold enrichment (6-mer frequency, TF over GST control).

Regarding ACCGTC, the binding signal was 1.22 fold enrichment (6-mer frequency, TF over GST control).

Consider CTGCCA, for which the binding signal was 1.08 fold enrichment (6-mer frequency, TF over GST control).

Take GTCTCT: the binding signal was 1.14 fold enrichment (6-mer frequency, TF over GST control).

GAAACT: the binding signal was 1.22 fold enrichment (6-mer frequency, TF over GST control).
